Source: PubChem (The Scripps Research Institute Molecular Screening Center)
SRC3 TRFRET art: TR-FRET detection interference compounds, artefact control for PPARgamma SRC-3 recruitment agonists, biochemical, TR-FRET ratio; TR-FRET artefact counter-screen, PPARgamma/SRC-3 format; active compounds read high; TR-FRET ratio at 8 µM; actives 0.39% (n = 99,000)
PPARg SRC-2 ag: agonists of PPARg-SRC-2 recruitment, primary screen, biochemical, HTS | Peroxisome proliferator-activated receptor gamma (Homo sapiens), P37231 | PPARgamma LBD-SRC-2 recruitment | activation, % at 8 µM | actives 0.34% (n = 200,000) | AID 1032, 2008; in the data active means activation above about 22%;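 further: 0% = vehicle and 100% = reference agonist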
Target sequence (P37231 whole entry, looked up, the tested form may be a part): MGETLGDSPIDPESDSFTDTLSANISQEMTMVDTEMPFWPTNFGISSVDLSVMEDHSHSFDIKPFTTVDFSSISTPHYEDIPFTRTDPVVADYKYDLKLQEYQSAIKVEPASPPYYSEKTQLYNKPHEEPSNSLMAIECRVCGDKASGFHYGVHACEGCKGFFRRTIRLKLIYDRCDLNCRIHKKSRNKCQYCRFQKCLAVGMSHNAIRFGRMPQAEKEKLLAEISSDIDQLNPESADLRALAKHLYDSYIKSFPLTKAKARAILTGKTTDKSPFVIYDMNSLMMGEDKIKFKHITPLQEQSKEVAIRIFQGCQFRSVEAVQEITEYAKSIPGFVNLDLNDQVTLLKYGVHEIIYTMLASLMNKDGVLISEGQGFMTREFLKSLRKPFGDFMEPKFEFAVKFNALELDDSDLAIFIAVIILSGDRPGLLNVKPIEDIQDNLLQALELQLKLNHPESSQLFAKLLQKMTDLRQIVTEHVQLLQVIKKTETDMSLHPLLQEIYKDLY
PPARg SRC3 recr: PPARgamma agonists recruiting SRC-3 coactivator, primary screen, biochemical; Peroxisome proliferator-activated receptor gamma (Homo sapiens), P37231; biochemical PPARgamma/SRC-3 coactivator recruitment assay; activation, % at 8 µM; actives 0.26% (n = 200,000); in the data active means activation above about 23%;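 further: 0% = DMSO and 100% = reference agonist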
SRC2 TRFRET art: TR-FRET signal artefacts, primary screen, artefact control for PPARgamma SRC-2 agonist project, biochemical. TR-FRET artefact counter-screen; active compounds read high. TR-FRET ratio at 8 µM. actives 0.4% (n = 200,000). AID 1049, 2008
SRC1 TRFRET art: TR-FRET detection interference compounds, primary screen, artefact control for PPARgamma SRC-1 recruitment agonists, biochemical, TR-FRET emission ratio | actives 0.34% (n = 99,000) | AID 1051, 2008 | TR-FRET detection artefact counter-screen; active compounds read high | TR-FRET ratio at 8 µM; in the data active means TR-FRET ratio above about 2300
PPARg SRC-1 ag: PPARgamma agonists recruiting SRC-1 coactivator, primary screen, biochemical; Peroxisome proliferator-activated receptor gamma (Homo sapiens), P37231; PPARgamma-SRC-1 coactivator recruitment biochemical assay; activation, % at 8 µM; actives 0.41% (n = 200,000); in the data active means activation above about 19%;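 further: 0% = DMSO and 100% = reference agonist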
PPARg SRC2 conf: agonists of PPARgamma SRC-2 coactivator recruitment, confirmation, biochemical, HTS; shares compounds with PPARg SRC3 recr; biochemical SRC-2 recruitment by PPARgamma; activation, % at 8 µM; actives 52% (n = 790); AID 1297, 2008; in the data active means activation above about 22%;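 further: 0% = vehicle alone and 100% = reference agonist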
PPARg SRC1 ag: PPARgamma agonists recruiting SRC-1 coactivator, confirmation, biochemical; shares compounds with PPARg SRC3 recr; PPARgamma–SRC-1 coactivator recruitment biochemical assay; activation, % at 8 µM; actives 43% (n = 790); AID 1300, 2008; in the data active means activation above about 20%;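 further: 0% = vehicle wells and 100% = reference agonist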
PPARg SRC3 conf: PPARgamma-driven SRC-3 coactivator recruitment agonists, confirmation, biochemical. shares compounds with PPARg SRC3 recr. activation, % at 8 µM. actives 29% (n = 790). biochemical PPARgamma-SRC-3 coactivator recruitment, agonist mode; in the data active means activation above about 24%;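 further: 0% = vehicle wells and 100% = reference agonist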
* marks the source's active call; other numbers are inactive results; nt = no result given. In the library only some 0.9% were active in any assay of this set; here they are far more common. Unless noted, no stated cut-off is given here; in the data, active means TR-FRET ratio above about 2000; inactive means the rest.

SMILES | SRC3 TRFRET art | PPARg SRC-2 ag | PPARg SRC3 recr | SRC2 TRFRET art | SRC1 TRFRET art | PPARg SRC-1 ag | PPARg SRC2 conf | PPARg SRC1 ag | PPARg SRC3 conf
Clc1ccc(-c2nnc3sc(-c4ccc(Br)o4)nn23)c(Cl)c1 | nt | 22.9* | 20.8 | 1760 | nt | 6.4 | 15.0 | 10.2 | 9.9
CC(C)CC(NC(=O)C(CO)NC(=O)C1CCC(=O)N1)C(N)=O (stereo not drawn) | 1392 | 1.8 | 3.3 | 1628 | 1536 | -0.9 | nt | nt | nt
O=C(Nc1ccc2oc(-c3ccncc3)nc2c1)c1ccccc1F | nt | 46.8* | 39.5* | 1409 | nt | 48.8* | 2.3 | -0.1 | 0.5
COc1ccc(C)cc1NC(=S)NNC(=O)c1c(Br)cnn1C | 1551 | 3.0 | 3.6 | 1647 | 1805 | 3.2 | nt | nt | nt
CCn1c(=O)cc(SCC(=O)NCCCN2CCC(C)CC2)c2ccccc21 | 1905 | 25.8* | 8.9 | 1872 | 2386* | 13.5 | 20.9 | 13.0 | 12.4
NC(=O)C1(N2CCCCC2)CCN(C(=S)Nc2ccc(S(N)(=O)=O)cc2)CC1 | 1640 | 8.1 | 0.7 | 1604 | 1684 | 1.8 | nt | nt | nt
CCOC(=O)/C(C#N)=C\c1ccc(CC)s1 | nt | -4.3 | -8.7 | 1512 | nt | -4.3 | nt | nt | nt
NC(=O)c1ccc(C(F)(F)F)n(Cc2ccccc2Cl)c1=O | nt | 9.0 | -6.4 | 1592 | nt | 5.0 | nt | nt | nt
CCc1cc2c(=O)n(-c3ccccc3)c(=S)[nH]c2s1 | nt | 37.3* | 40.6* | 2026* | nt | 27.2* | 31.4* | 25.4* | 23.6
CCOC(=O)c1[nH]c2cc(OC)c(OC)cc2c1N | nt | 25.5* | 21.4 | 1702 | nt | 13.2 | 18.4 | 16.2 | 9.6
CCn1c(=O)cc(SCC(=O)N2CCN(c3ccccc3OC)CC2)c2ccccc21 | nt | 67.6* | 85.2* | 2834* | nt | 71.7* | 53.1* | 37.1* | 34.4*
COc1ccc(NC(C)C(=O)N/N=C/c2ccccc2OCc2cccc(Br)c2)cc1 (stereo not drawn) | 1450 | 7.6 | 36.7* | 1675 | 1922 | 22.4* | 6.2 | 23.8* | 22.1
CC(=O)N=c1sc2nc3ccccc3nc2n1N(C(C)=O)C(C)=O | 1815 | 25.6* | 14.7 | 1906 | 2476* | 15.3 | 44.2* | 31.4* | 28.6*
CCOc1ccc(NC(=S)C(C#N)=C2N(C)c3ccccc3N2C)cc1 | 1702 | 17.7 | -0.4 | 1563 | 1817 | 22.8* | 0.1 | -1.4 | 3.5
COc1ccc2c(c1)nc(SCC(=O)c1ccc(Br)s1)n2C | nt | 28.4* | 21.9 | 1815 | nt | 16.2 | 39.3* | 26.6* | 27.8*
O=C(N/N=C/c1ccc(N2CCOCC2)o1)c1cccc(C(F)(F)F)c1 | nt | 23.6* | 12.7 | 1609 | nt | 11.7 | 5.6 | 3.8 | 3.9
COc1ccc(-c2cn3c(C)c(C(=O)Nc4cc(NC(C)=O)ccc4OC)sc3n2)cc1 | nt | 39.0* | 46.8* | 2510* | nt | 23.2* | 41.1* | 33.8* | 25.0*
O=[N+]([O-])c1cccc2c(N3CCCC3)ccnc12 | 1508 | -3.3 | 1.2 | 1562 | 1844 | 7.5 | nt | nt | nt
CN(C)S(=O)(=O)c1cccc(NC(=S)NCCCn2ccnc2)c1 | 1566 | 2.6 | 5.3 | 1555 | 1710 | 5.8 | nt | nt | nt
CN(C)c1ccc(N=C/C=C2/N(C)c3ccccc3C2(C)C)cc1 | 2085* | 31.7* | 17.2 | 2099* | 2167 | 27.9* | 12.9 | 12.5 | 7.9
Nc1cc2nsnc2cc1Br | nt | 265.2* | 333.8* | 6354* | nt | 230.5* | 224.9* | 166.8* | 149.9*
CCOc1ccc(-n2c(=S)sc3c(=O)[nH]c(SCC(=O)C(C)(C)C)nc32)cc1 | 1533 | 10.8 | 0.4 | 1703 | 1696 | 5.0 | nt | nt | nt
O=C(O)COc1ccc2nsnc2c1Cl | nt | 36.8* | 50.4* | 2267* | nt | 38.1* | 46.1* | 41.6* | 27.2*
COc1ccc(C(=O)Nc2cc(-c3nn4c(C)nnc4s3)ccc2C)cc1 | nt | 4.9 | 5.8 | 1579 | nt | 3.6 | nt | nt | nt
COC(=O)c1cc(Cl)cc(Cl)c1OS(=O)(=O)N(C)C | 1484 | -0.5 | -1.5 | 1617 | 1900 | -1.7 | nt | nt | nt
SMILES | SRC3 TRFRET art | PPARg SRC-2 ag | PPARg SRC3 recr | SRC2 TRFRET art | SRC1 TRFRET art | PPARg SRC-1 ag | PPARg SRC2 conf | PPARg SRC1 ag | PPARg SRC3 conf
COc1ccc(N(CN2C(=O)C3CC=CCC3C2=O)C(=O)c2ccco2)cc1 (stereo not drawn) | nt | 4.9 | 12.1 | 1738 | nt | 18.7* | 5.3 | 2.6 | 2.2
CC(C)C(=O)OCc1cn(-c2ccc(Cl)c(Cl)c2)nn1 | 1525 | 1.8 | -6.3 | 1460 | 1724 | -4.1 | nt | nt | nt
O=C(Nc1nc(-c2ccncc2)cs1)c1ccc(S(=O)(=O)N2CCOCC2)cc1 | nt | -2.9 | 6.3 | 1646 | nt | 5.4 | nt | nt | nt
CCN1CCCC1CNC(=O)CSc1cc(=O)n(CC)c2ccccc12 (stereo not drawn) | nt | 25.6* | 41.5* | 2187* | nt | 23.1* | 26.6* | 14.6 | 18.0
CCN1CCN(C(=O)CSc2cc(=O)n(CC)c3ccccc23)CC1 | nt | 43.6* | 41.3* | 2006* | nt | 23.0* | 26.0* | 17.0 | 18.1
Cc1ccc2nc(Cl)c(C#N)cc2c1 | 1490 | 1.1 | 1.0 | 1324 | 1660 | 1.9 | nt | nt | nt
Cc1nc2ccc(-c3nc4cc(N)ccc4o3)cc2[nH]1 | nt | 15.8 | 18.1 | 1816 | nt | 21.4* | 9.6 | 8.9 | 7.8
CCOc1ccc2c(c1)nc(SCC(=O)c1cccs1)n2C | nt | 6.5 | 5.1 | 1436 | nt | 3.4 | nt | nt | nt
O=C(Nc1ccc(S(=O)(=O)NCc2ccccc2)cc1)c1ccc(Br)o1 | nt | -1.8 | 15.7 | 1689 | nt | -4.3 | nt | nt | nt
COc1ccc(C(=O)c2c(C)c3cc(C)ccc3n2CC(O)CN2CCOCC2)cc1 (stereo not drawn) | 1482 | 7.6 | 4.3 | 1499 | 1679 | 1.4 | nt | nt | nt
O=C(/C=C/c1ccccc1)CC(=O)c1ccccc1O | 1782 | 5.0 | 4.1 | 1500 | 1899 | 5.7 | nt | nt | nt
CCOC(=O)NC(=O)/C(C=Nc1ccc(Cl)cc1)=C(\C)O | 1606 | 2.7 | 0.8 | 1815 | 1669 | 5.9 | nt | nt | nt
COc1ccc(NC(=O)/C=C/c2cc(Br)ccc2OC)cc1 | nt | -3.2 | -0.1 | 1651 | nt | 0.3 | nt | nt | nt
O=C(Nc1ccccc1)c1ccc(-c2ccccc2)s1 | 2060* | 38.5* | 16.9 | 2178* | 2787* | 39.4* | 43.5* | 34.6* | 26.2*
COc1ccc(Nc2nc(N)nc(CN3CCN(c4ccc(F)cc4)CC3)n2)cc1 | 1573 | 10.3 | 4.5 | 1746 | 2427* | 23.7* | 5.3 | 3.4 | 2.8
